Data reported in PubChem BioAssay AID493034 (The Scripps Research Institute Molecular Screening Center, 2011).
The whole screen tested about 2,400 compounds, of which about 2,200 (92%) were called active.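 The calls were made as follows: active = mean inhibition over triplicate runs exceeds the cutoff derived for the earlier primary screen (cut at about 25% in these data); inactive = the rest.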 The set was probably picked from earlier hits. Some of the results follow.

The molecules below were run against Platelet-activating factor acetylhydrolase IB subunit alpha2 (Homo sapiens) (UniProt P68402) (assay: inhibition of human PAFAH1B2 catalytic subunit – biochemical, fluorescence polarization, FP-rhodamine probe, triplicate, confirmation (AID 493034;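 also: 0% = enzyme with DMSO and 100% = wells lacking PAFAH1B2 protein; inhibitors lower polarization by leaving the probe unbound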)). Conditions: recombinant PAFAH1B2, FP-rhodamine probe fluorescence polarization; at 3.39 µM; active compounds read high.
Chain of Platelet-activating factor acetylhydrolase IB subunit alpha2 (Homo sapiens) (P68402 whole entry, looked up): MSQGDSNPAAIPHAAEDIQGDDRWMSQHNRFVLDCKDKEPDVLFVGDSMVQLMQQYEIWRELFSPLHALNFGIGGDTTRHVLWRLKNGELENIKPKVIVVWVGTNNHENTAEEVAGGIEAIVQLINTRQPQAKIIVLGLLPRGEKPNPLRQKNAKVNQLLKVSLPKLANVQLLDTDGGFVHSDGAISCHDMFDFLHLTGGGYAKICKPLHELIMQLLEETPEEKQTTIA

Compound | inhibition
Cc1ccc([C@@H]2CC=C(C(=O)O)[C@H](c3ccc(C(C)(C)C)cc3)N2S(=O)(=O)c2ccc(C)cc2)cc1 | 95.5% (active)
COc1ccc(S(=O)(=O)Nc2ccc3c(c2)CC(=O)N([C@@H](C)CO)C[C@@H](C)[C@@H](CN(C)Cc2ccccc2)O3)cc1 | 26.1% (active)
CC1=CC(=NNS(=O)(=O)c2ccc([N+](=O)[O-])cc2)CC(C)(C)C1 | 23.5% (inactive)
O=C(O)c1[nH]c2ccccc2c1C(c1cccc(O)c1)c1c(C(=O)O)[nH]c2ccccc12 | 80.5% (active)
Cc1cc(C)cc(NC(=O)Nc2ccc(-n3ccc(C(F)(F)F)n3)cc2)c1 | 0.5% (inactive)
O=C1C(=O)N2C(=C1C(=O)N1CCCCCC1)c1ccccc1CC21CCCC1 | 32.8% (active)
COc1ccc(/C=C\C(=O)CC(O)(c2ccccc2)C(F)(F)F)cc1 (stereo unspecified) | 21.6% (inactive)
N=C(N)c1ccc(N=Nc2c(O)ccc3c2[nH]c2ccccc23)cc1 | 33.4% (active)
NC1=NC(=O)/C(=C/c2cn(CCC(=O)O)nc2-c2ccc(Cl)cc2)S1 | 24.1% (active)
CCCCNC(=O)c1cccc(S(=O)(=O)N2CC3(C)CC2CC(C)(C)C3)c1 (stereo unspecified) | 19.5% (inactive)
O=c1[nH]c(CCl)nc2cc(-c3ccc(Cl)cc3)sc12 | 61% (active)
O=C(O)CNC(=O)C12CC3CC(CC(Cl)(C3)C1)C2 | 22.2% (inactive)
COc1ccc(NC(=O)N(C)C[C@H]2Oc3c(NC(=O)Nc4ccc(C(F)(F)F)cc4)cccc3C(=O)N([C@H](C)CO)C[C@@H]2C)cc1 | 28.7% (active)
OC(c1ccc(F)cc1)(C1CCCCC1)C(CN1CCOCC1)c1ccccc1 (stereo unspecified) | 23.5% (inactive)
CC(C)(C)c1ccc(C2=CC(c3ccccc3F)n3ncnc3N2)cc1 (stereo unspecified) | 15.1% (inactive)
S=C(NCCc1ccc(Cl)cc1)NC1CC1 | 40.9% (active)
CC1CCN(S(=O)(=O)c2ccc(NC(=O)[C@@H]3CCCC[C@@H]3C(=O)O)cc2)CC1 | 39.3% (active)
O=c1[nH]c(CN2CCN(c3ccc([N+](=O)[O-])cc3)CC2)nc2ccsc12 | 31.1% (active)
C=CCn1c(-c2cccn(Cc3ccc(Cl)cc3)c2=O)n[nH]c1=S | 22.8% (inactive)
N#Cc1c(NC(=O)Cn2c(=O)oc3ccccc32)oc(-c2ccccc2)c1-c1ccccc1 | 45% (active)
O=C(Oc1ccc(OC(=O)c2ccco2)c(S(=O)(=O)c2ccc(Br)cc2)c1)c1ccco1 | 34% (active)
O=C(O)C1=C[C@H](c2ccc(C(F)(F)F)cc2)C[C@H](OCc2ccc(CO)cc2)O1 | 26% (active)
Clc1ccc(COc2cccc(CNCc3ccncc3)c2)cc1 | 19.2% (inactive)
Cn1cnc2cc(NCc3ccc(Cl)cc3)ccc21 | 35.2% (active)
C/C(=N\O)C1/C(=N/O)CC2C1C2(C)C (stereo unspecified) | 31.7% (active)
Clc1ccc(SCCCCn2ccnc2)cc1 | 62.5% (active)

Compound | inhibition
CCCCCCCCCCCC(=O)O | 21.5% (inactive)
Cc1ccc(S(=O)(=O)N2CCN(C(=S)NCCc3ccccc3)CC2)cc1 | 34.8% (active)
O=c1[nH]c(NCCO)nc2c1C1(CCCC1)Cc1ccccc1-2 | 22.6% (inactive)
CC(Oc1ccc2c(-c3ccccc3)cc(=O)oc2c1)C(=O)NC(Cc1c[nH]c2ccccc12)C(=O)O (stereo unspecified) | 59% (active)
Nc1nc(-c2cccc(F)c2)cs1 | 36.3% (active)
CC(Nc1ccc(Cl)cc1)c1cc(Cl)ccc1O (stereo unspecified) | 42.3% (active)
Cc1ccccc1C(=O)c1cccn1CC(=O)NCc1ccc(Cl)cc1 | 23.1% (inactive)
COc1ccc(S(=O)(=O)N2CCN(C(=O)[C@@H]3CCC(=O)N3C3OC(=O)c4ccccc43)CC2)cc1 (stereo partly specified) | 22.4% (inactive)
O=c1[nH]c2c(s1)C(c1ccccc1)C1C3CCC(C3)C1S2 (stereo unspecified) | 36.8% (active)
CC(C)(c1ccc(O)cc1)c1ccc(O)cc1 | 42.2% (active)
O=C(O)CN1C(=O)/C(=C\c2cccc(OCc3ccc(Cl)cc3)c2)SC1=S | 68.2% (active)
C[C@H](CO)N1C[C@H](C)[C@@H](CN(C)C(=O)Nc2ccccc2)Oc2c(NC(=O)Nc3ccc(C(F)(F)F)cc3)cccc2C1=O | 23.4% (inactive)
Cn1c(COc2ccc(Cl)cc2)nnc1SCc1ncc(-c2ccccc2)o1 | 22.4% (inactive)
CN(CCc1ccccn1)C(=S)NC(=O)c1ccco1 | 3.54% (inactive)
CCOC(=O)C(CC(=O)O)=C(c1ccccc1)c1ccccc1 | 17.7% (inactive)
O=C1N(c2ccccc2)C(c2ccccc2)C12CCCCC2 (stereo unspecified) | 24% (inactive)
O=C(N/N=C/c1cc([N+](=O)[O-])ccc1O)Nc1ccccc1 | 16.1% (inactive)
O=C(O)c1ccc(CSCc2ccccc2Cl)o1 | 14.4% (inactive)
S=C(NCCc1ccc(Cl)cc1)NC1CCCCC1 | 22.8% (inactive)
Cc1ccccc1S(=O)(=O)N1[C@@H](c2ccc(Br)cc2)C(C(=O)O)=CC[C@H]1c1ccc(Cl)cc1 | 83.2% (active)
Nc1nn(S(=O)(=O)c2ccccc2)cc1-c1ccc([N+](=O)[O-])cc1 | 24% (inactive)
O=C(NCc1n[nH]c(=S)n1-c1ccc(Br)cc1)c1ccc(S(=O)(=O)N2CCCCC2)cc1 | 23.9% (inactive)
CC(C)(C)CC(C)(C)c1ccc(O)c(CN2CCN(CCC#N)CC2)c1 | 32.4% (active)
CCCCOc1ccc(S(=O)(=O)NC(=O)NCc2ccc(OCCC)cc2)cc1 | 32.1% (active)
CC(NC(=O)CN1C(=O)NC(Cc2ccccc2)(Cc2ccccc2)C1=O)C12CC3CC(CC(C3)C1)C2 (stereo unspecified) | 71.1% (active)
